This excerpt belongs to a sample that is enriched for hits.
DT40 TDP1 CPT: DT40-hTDP1 cell growth loss with CPT. AID 686979. 420,000 tested, 12% active. chicken DT40 Tdp1-/-;hTDP1 cells + 20 nM CPT, ATP luminescence, 48 h. Potency, µM (series often up to 46.2 µM), most hits filed as inhibitors; also: nearly all actives have a fitted effect of over 55% in size
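Cell growth measured by CellTiter-Glo luminescence after a minimum 48 h, 37 C compound exposure with 20 nM CPT in Tdp1-knockout DT40 cells stably expressing hTDP1, seeded 400/well; qHTS titration format.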
TDP1 cell noCPT: qHTS for Inhibitors of human tyrosyl-DNA phosphodiesterase 1 (TDP1): qHTS in cells in absence of CPT; DT40 Tdp1-/- hTDP1 cells, no CPT, ATP luminescence, 48 h; Potency, µM (titrated, usually from 46.2 µM), actives largely listed as inhibitors; 420,000 tested, 15% active; also: nearly all actives have a fitted effect of over 55% in size
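Chicken DT40 Tdp1-/- cells complemented with human TDP1, screened without camptothecin (DMSO vehicle only), 400 cells/well. Compounds pin-transferred, cells incubated at 37 °C for at least 48 hr. Growth read as ATP-dependent luminescence (CellTiter-Glo, 30 min at RT).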
ALOX12 inh: ALOX12 (human) lipoxygenase inhibition; P18054; purified 12hLO, xylenol orange hydroperoxide absorbance; Potency, µM (titrated, usually from 108 µM), actives largely listed as inhibitors; 580,000 tested, 1.1% active; AID 1671190
Target sequence (P18054 whole entry, looked up): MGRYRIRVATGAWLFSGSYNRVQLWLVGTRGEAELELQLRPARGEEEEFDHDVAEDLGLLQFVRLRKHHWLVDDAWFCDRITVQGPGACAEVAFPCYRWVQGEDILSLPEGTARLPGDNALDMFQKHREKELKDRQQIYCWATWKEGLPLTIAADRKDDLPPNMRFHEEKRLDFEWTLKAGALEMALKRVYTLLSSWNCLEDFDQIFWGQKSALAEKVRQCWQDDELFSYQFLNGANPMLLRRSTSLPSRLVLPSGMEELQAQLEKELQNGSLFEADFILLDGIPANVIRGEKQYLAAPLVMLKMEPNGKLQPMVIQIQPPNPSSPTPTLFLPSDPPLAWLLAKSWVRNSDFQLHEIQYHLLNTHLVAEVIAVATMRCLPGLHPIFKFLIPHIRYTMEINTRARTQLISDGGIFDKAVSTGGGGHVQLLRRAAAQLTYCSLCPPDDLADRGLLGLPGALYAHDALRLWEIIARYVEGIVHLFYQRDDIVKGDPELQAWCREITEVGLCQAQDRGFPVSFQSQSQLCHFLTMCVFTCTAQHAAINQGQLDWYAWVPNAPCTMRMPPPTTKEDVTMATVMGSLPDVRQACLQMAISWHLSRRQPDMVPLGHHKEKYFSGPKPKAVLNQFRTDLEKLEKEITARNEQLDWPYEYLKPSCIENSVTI
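Purified human 12hLO at 150 nM in 25 mM Hepes, 0.01% Triton X-100, pH 7.0, preincubated 15 min at room temperature with compound. Reaction started with 40 uM arachidonic acid, 30 min at room temperature. Hydroperoxide measured by Fe-xylenol orange, 573/405 nm absorbance ratio.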
IL1B secr inh: inflammasome signaling inhibition, IL-1 beta readout; THP-1 LPS/ATP IL-1B secretion, AlphaLISA, 16 h; stronger effect = lower value; activity change, % at 57.5 µM; 360,000 tested, 4.7% active; in the data active = activity change below about -50%; inconclusive = mostly about -30% to -49%
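THP-1 cells pretreated 1 hr with compounds (up to 57.5 uM final), then stimulated with LPS (250 ng/mL final) plus ATP (1.25 mM final); secreted IL-1B measured by AlphaLISA after 16 hr, decreased signal indicating inhibition.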
HT1080 IDH1KD tx: toxicity to HT-1080 IDH1 knockdown cells (counter line); HT-1080 IDH1 knockdown viability, ATP luminescence, 48 h; Potency, µM (doses to about 46.1 µM), actives largely listed as cytotoxic; 360,000 tested, 2% active
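Luminescent ATP read-out (CellTiter-Glo, 10 min at room temperature) after 48 h compound exposure at 37 °C gave viability of IDH1-knockdown HT-1080 cells. Activity was normalised to DMSO and cell-free wells, then fitted as concentration-response curves.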
HT1080-NT tox: kills 2HG-producing HT-1080-NT fibrosarcoma cells; HT-1080-NT fibrosarcoma viability, CellTiter-Glo ATP luminescence, 48 h; Potency, µM (highest dose often 46.1 µM), hits mostly cytotoxic; 360,000 tested, 1.6% active; AID 686970;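 also: NT is the 2HG producing partner of a matched IDH1 knockdown line; nearly all actives have a fitted effect of over 55% in size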
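Viability by CellTiter-Glo luminescence after 48 h compound exposure at 37C of HT-1080-NT cells (750/well, RPMI, 5% FBS). % activity scaled between DMSO wells and medium-only wells, then curve-fitted and categorized by curve class.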
Hits are given with their value; . = inactive; ? = inconclusive; / = no result shown; [ ] = remark or other dose. Unless noted, calls follow the shape of the dose curve; as a rule, active = well fitted curve in the direction sought with a large enough effect; inconclusive = small, poorly fitted or top-dose-only effect, or another doubt; inactive = no such curve, though single readings can be large; an effect the other way counts as inactive or inconclusive.

SMILES	DT40 TDP1 CPT	TDP1 cell noCPT	ALOX12 inh	IL1B secr inh	HT1080 IDH1KD tx	HT1080-NT tox
OCCNc1nc2ccccc2nc1NCCO	.	.	.	.	.	.
Cc1cnccc1CN(C)Cc1cn(C)nc1-c1cccc(Cl)c1	?	?	.	.	.	.
C/C(Cl)=C/C[N+]1(CC#Cc2cccc3ccccc23)CCOCC1	/	/	.	/	/	/
CCOC(=O)CNC(=S)n1ncnc1N	16µM	?	.	.	.	.
Cc1ccc(CN(C)C(=O)CN2C(=O)NC(c3ccccc3)(c3ccccc3)C2=O)c(C)c1	?	16.4µM	.	-62.8	.	.
Cc1cc(C)n(Cc2ccc(C(=O)N/N=C/c3ccc(-c4ccc([N+](=O)[O-])cc4)o3)o2)n1	?	10µM	?	.	?	?
COCCNc1nc(NCCCN(C)C)c2sccc2n1	.	.	.	.	.	?
COC(=O)c1[nH]c2cc(Cl)ccc2c1C=O	/	/	.	/	/	/
O=C(Cc1coc2ccc3ccccc3c12)OC[C@@H]1CCCO1	/	/	.	/	/	/
CCN(c1ccccc1)S(=O)(=O)c1ccc(C(=O)N(C)Cc2cccs2)cc1	?	23µM	.	.	.	.[9.24 µM]
Cc1ccc2nc(CO[C@H]3CN(c4ccc(C#N)cn4)C[C@H]3F)[nH]c2c1	/	/	14.1µM	/	/	/
CCOc1ccc(CNC(=O)CCCn2nc(C)c3c(C)n(-c4ccc(C)cc4)nc3c2=O)cc1	?	?	?	?	.	.
CCC(CC)C(=O)Nc1ccccc1C(C)CC (stereo not drawn)	/	/	.	/	/	/
CCOC(=O)CSc1c(-c2cccs2)[nH]c2ccccc12	.	.	.	.	?	18µM
CCNC(=O)C(C)Sc1nnc(-c2cccs2)n1C1CC1 (stereo not drawn)	/	/	.	/	/	/
COc1cccc(CNc2nc(NC(C)C)nc3ccsc23)c1	23.1µM	?	?	.	?	?
CC(C)(C)NC(=S)Nc1ccc(Nc2ccccc2)cc1	14.6µM	16.4µM	.	?	6.31µM	5.62µM
CCOc1ccc(NC(c2ccc(Cl)cc2)c2nnc(-c3cccc(F)c3)o2)cc1 (stereo not drawn)	?	.	.	/	/	/
CCCN1Cc2cccc(C(=O)N3CCN(c4cc(Cl)ccc4C)CC3)c2C1=O	?	13µM	/	?	.	.
O=C(NCCC1CCCO1)c1cc(-c2ccccc2)nc2ccccc12 (stereo not drawn)	/	/	.	/	/	/
CCOc1ccc(C(=O)Nc2ccc3oc(-c4ccc5ccccc5c4)nc3c2)cc1	3.7µM	?	.	/	/	/
Cc1cccc(NC(=O)Cn2c(O)c(N=NC(=O)c3ccccc3O)c3ccccc32)c1	.	4.6µM	.	.	?	?
COc1ccc(Cc2nc3c4c(ncn3n2)Oc2ccc3ccccc3c2C4c2ccc(OC)c(OC)c2)cc1 (stereo not drawn)	.	.	.	.	.	.
Nc1nc(/C=C/c2ccc(F)cc2)nc(-c2ccccc2O)n1	?	.	.	.	.	.
O=C([C@@H]1C[C@H](Oc2cccnc2)CN1C(=O)Cn1c(=O)oc2ccccc21)N1CCCC1	/	/	.	/	/	/
SMILES	DT40 TDP1 CPT	TDP1 cell noCPT	ALOX12 inh	IL1B secr inh	HT1080 IDH1KD tx	HT1080-NT tox
Cn1c(=O)c2c(nc(N3CCN(Cc4ccccc4)CC3)n2CC(=O)c2ccccc2)n(C)c1=O	.	.	.	.	.	.
O=C1NC2(CCCC2)NN1c1ccccc1	/	/	.	/	/	/
Cc1ccc(C(=O)Nc2cccc(C(F)(F)F)c2)cc1NC(=O)c1c[nH]c2cc(C(F)(F)F)ccc2c1=O	5.2µM	?	.	.	.	.
COc1ccc(/C=N/NC(=O)c2ccc3nc[nH]c3c2)c(OC)c1	4.61µM	?	.	.	.	.
CC(C)(CN1CCC(Cc2ccccc2)CC1)NS(=O)(=O)c1ccccc1	21µM	?	?	?	.	.
Cc1ccc(CN2CCCC(c3nn(-c4ccc(Cl)cc4)c(=O)[nH]3)C2)cc1 (stereo not drawn)	/	/	18µM	/	/	/
CC(=O)NC12CC3CC(C1)CC(C(=O)OCC(=O)c1cc(C)n(C)c1C)(C3)C2	16µM	?	.	.	.	.
CN(C)C(=O)c1ccc(NC(=O)c2ccc(C#N)cc2)cc1	/	/	.	/	/	/
CCOC(=O)C(NC(=O)c1nccc2ccccc12)C(=O)OCC	/	/	.	/	/	/
S=C(NCCc1ccc(Cl)cc1)Nc1ccc(Cl)cc1Cl	?	?	32µM	-79	?	?
COc1ccc(-c2cc(-c3c(O)c(OC)c4occc4c3OC)[nH]n2)cc1OC	?	21µM	.	-63	?	?
C(=C\c1ccccc1)/CN1CCN(c2ncnc3c2oc2ccccc23)CC1	18µM	18µM	.	.	?	?
Cn1c(NCC2CCCCC2)nc2cc(-c3ccsc3)sc2c1=O	26µM	?	.	.	.	.
CC(=O)c1c(C)oc2ccc(N(C(C)=O)S(=O)(=O)c3cccc4cccnc34)cc12	2.1µM	4.1µM	.	.	26µM	?
COc1cccc(NC(=O)CN(C)C(=O)c2ccc(-c3ccc(Cl)cc3)o2)c1	?	?	.	.	.	.
COc1ccccc1Cn1cc(C(=O)c2ccc(C)cc2)c(=O)c2cc(C)ccc21	5.2µM	7.3µM	.	/	/	/
CC(=O)N(c1ccccc1C)S(=O)(=O)c1ccc(Cl)cc1	?	.	.	.	.	.
Cc1nccn1-c1ccc(CNC(=O)C(c2ccc(F)cc2)N(C)C)cc1 (stereo not drawn)	/	/	.	/	/	/
O=C(c1ccco1)N1CCN(c2ncnc3c2nnn3Cc2ccccc2Cl)CC1	?	23µM	.	.	.	.
O=c1c(C=NCCCO)c(-c2ccccc2)[nH]n1-c1nc2ccccc2s1	13µM	?	.	.	.	.
CCOc1ccc(NC(=O)c2ccc3nc(C(C)C)oc3c2)cc1	21µM	16µM	.	/	/	/
O=C(C1CCCN(S(=O)(=O)c2cccc3cccnc23)C1)N1CCc2ccccc21 (stereo not drawn)	23.1µM	16.4µM	.	.	.	.
C[C@]1(O)CCN(C(=O)c2cccc(Cn3cccn3)c2)C[C@@H]1O	/	/	.	/	/	/
CN(C)S(=O)(=O)c1cccc(NC(=S)N/N=C/c2ccco2)c1	4.6µM	5.8µM	.	.	.	.
Cc1cc(Br)ccc1OCCCCN1CCC(C)CC1	23µM	?	.	?	.	.

Screens as filed in PubChem.
